Compound activity (PubChem)
A selection: hits, their analogues and other compounds. The true share with any hit is near 2.5%.
Cruzain inh noDet: blocks cruzain activity in detergent-free assay; P25779; purified cruzain, Z-FR-AMC fluorescence, no detergent; Potency, µM, without a hit: max response, negative = inhibition, most hits filed as inhibitors; 2.3% of 200,000 active; AID 1476;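 note: plate controls were enzyme without inhibitor for no effect and buffer without enzyme for full effect; nearly all actives have a fitted effect of over 40% in size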
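Detergent-free condition (0.00005% Triton X-100) in acetate buffer pH 5.5 with DTT. 1.5 nM enzyme and compound were pre-mixed 15 min, then 2 uM Z-FR-AMC substrate added; reaction progress from fluorescence change between first and third reads (60 s).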
Cruzain inh Det: cruzain (T. cruzi) inhibition with detergent; purified cruzain, Z-FR-AMC fluorescence, 0.01% Triton; 0.43% of 200,000 active; Potency, µM, for the others: max response, negative = inhibition, actives largely listed as inhibitors; P25779; AID 1478;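 note: plate controls were neutral wells for no effect and buffer without enzyme for full effect; nearly all actives have a fitted effect of over 40% in size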
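Enzyme 1.5 nM, Z-FR-AMC 2 uM, NaOAc 100 mM pH 5.5, DTT 5 mM, Triton X-100 0.01%; 15 min RT compound preincubation; kinetic ex360/em450, 60 s delta.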
Papain inh: blocks papain protease activity, flagging nonselective cruzain hits; purified papain, Z-FR-AMC fluorescence cleavage; Potency, µM, for the others: max response, negative = inhibition, actives largely listed as inhibitors; 41% of 410 active; AID 2161; shares compounds with Cruzain inh Det;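 note: 0% = no-compound wells and -100% = no-enzyme wells; nearly all actives have a fitted effect of over 35% in size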
Target sequence (P00784 whole entry, looked up): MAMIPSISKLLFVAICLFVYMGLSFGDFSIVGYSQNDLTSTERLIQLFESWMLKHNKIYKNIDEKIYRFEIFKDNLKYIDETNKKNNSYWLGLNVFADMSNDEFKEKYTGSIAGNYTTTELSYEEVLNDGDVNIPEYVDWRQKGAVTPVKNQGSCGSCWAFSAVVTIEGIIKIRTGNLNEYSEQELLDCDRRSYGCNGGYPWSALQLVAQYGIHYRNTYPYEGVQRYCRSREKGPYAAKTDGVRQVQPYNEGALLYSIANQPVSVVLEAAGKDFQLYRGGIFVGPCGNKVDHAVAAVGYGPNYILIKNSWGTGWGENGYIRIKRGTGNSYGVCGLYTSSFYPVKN
* marks the source's active call; other numbers are inactive results; ? = inconclusive; . = no result shown. Calls come from the whole dose curve; as a rule, active = well fitted curve in the direction sought with a large enough effect; inconclusive = small, poorly fitted or top-dose-only effect, or another doubt; inactive = no such curve, though single readings can be large; an effect the other way counts as inactive or inconclusive. Potency is the fitted concentration of half-maximal effect.

SMILES | Cruzain inh noDet | Cruzain inh Det | Papain inh
Cc1cccc2c1-c1sc(C(=O)N3CCN(c4ccc(F)cc4)CC3)cc1CO2 | 5% | -5% | .
O=C1/C(=C/c2ccco2)CCc2ccccc21 | 2µM* | 2.2µM* | 28µM*
CCN1C(=O)c2ccccc2Sc2ccc(NC(=O)Nc3ccc(C(C)=O)cc3)cc21 | 20% | -5% | .
O=C(NCCCCc1ccccc1)C12CN(Cc3ccccc3)CC1C(c1cccc([N+](=O)[O-])c1)=NO2 (stereo unspecified) | 7% | 4% | .
COc1ccc(OC)c(NC(=O)c2ccc(-c3nc(COc4ccccc4)c(C)o3)cc2)c1 | 16% | -2% | .
Cc1ccc(N(CC(=O)Nc2ccc(F)cc2F)S(=O)(=O)c2cccs2)cc1 | -7% | -8% | .
COCCn1c(=NC(=O)c2ccc(S(=O)(=O)N3CCc4ccccc4C3)cc2)sc2cc(S(N)(=O)=O)ccc21 | ? | -21% | .
CCn1nc(-c2ccc(C)cc2)nc2c(=O)n(C)c(=O)nc1-2 | . | . | -3%
Cn1nc(-c2ccccc2)nc2c(=O)n(C)c(=O)nc1-2 | . | . | -4%
Cn1nc(-c2ccc(Cl)cc2)nc2c(=O)n(C)c(=O)nc1-2 | 1.6µM* | 1.6µM* | -20%
O=S(=O)(NCCc1ccc(Cl)cc1)c1ccc(N2CCCCS2(=O)=O)cc1 | 7% | -4% | .
Cc1nn(-c2ccccc2)c(Cl)c1C1C(C#N)=C(N)Oc2c1c(C)nn2-c1ccccc1 (stereo unspecified) | 2% | -2% | .
CCc1ccccc1NC(=O)Cn1nc(C)c2nn(-c3ccc(Cl)cc3)c(C)c2c1=O | 3% | 4% | .
CCc1ccc(OCCCn2c(CCNC(=O)C3CCCCC3)nc3ccccc32)cc1 | . | . | 16µM*
O=C(CNC(=O)c1ccccc1)OC(C(=O)Nc1cc(C(F)(F)F)ccc1Cl)c1ccccc1 (stereo unspecified) | 10µM* | 7.1µM* | -17%
CCC(C(=O)Nc1cccc(C#N)c1)n1c(=O)c(-c2ccccc2NC(C)=O)nc2ccccc21 (stereo unspecified) | -11% | -3% | .
COc1ccc(C)cc1NC(=O)Cc1ccc(NC(=O)N2CCCCc3ccccc32)cc1 | -3% | -3% | .
CCc1cc2c(cc3c(=O)n(CC(=O)NC4CCCCC4)ncn32)s1 | -11% | 0% | .
CCN1CCCC1CNc1ncnc2c1[nH]c1ccc(Cl)cc12 (stereo unspecified) | 16µM* | 25µM* | -3%
CCNC(=O)c1ccc2nc(-c3ccccc3)c(-c3ccccc3)nc2c1 | . | . | -14%
COc1ccc(/C=C/c2nnc(NC(=O)COc3ccc(C)cc3)s2)cc1 | ? | -3% | .
Cc1ccccc1CN1c2ccccc2-c2nc(SCC(=O)NCc3ccccc3)ncc2S1(=O)=O | -6% | 2% | .
CN(C)CCCNS(=O)(=O)c1ccc(N2CCC(c3ccc(Cl)cc3)=N2)cc1 | ? | 32µM* | 28µM*
Cc1ccc2[nH]c(=O)c(CN(CCCO)Cc3nnnn3Cc3ccco3)cc2c1 | . | . | -1%
O=C(O)CSc1nc2ccc(NC(=O)COc3ccc(Cl)cc3)cc2s1 | 16% | -11% | .
SMILES | Cruzain inh noDet | Cruzain inh Det | Papain inh
Oc1ccc([C@H](O)C2CCCCN2)cc1O (stereo partly specified) | 3% | 1% | .
CSc1cccc(Nc2nc3c(S(=O)(=O)c4ccccc4)nnn3c3ccc(Cl)cc23)c1 | -5% | 0% | .
Cc1c(Cl)cccc1NC(=O)CCS(=O)(=O)c1ccc2c(c1)CC(C)N2C(=O)C1CC1 (stereo unspecified) | 12% | -3% | .
N#CCSc1nc2scc(-c3cccs3)c2c(=O)n1CCc1ccccc1 | 16µM* | 7% | 10%
COc1cccc(-c2cc(=O)c3cc(NC(=O)c4cccnc4)ccc3[nH]2)c1 | -4% | 0% | .
COC(=O)CCC(=O)NC(=S)Nc1sc(C)c(C)c1C(N)=O | ? | -1% | .
O=C(COC(=O)CNS(=O)(=O)c1ccc(F)c(F)c1F)Nc1ccc(OC(F)F)cc1 | ? | 22µM* | -6%
Nc1c(C(=O)NCCC2=CCCCC2)sc2ccc(S(=O)(=O)N3CCCCC3)cc12 | 13µM* | 3.5µM* | -10%
Cc1ccc(Cl)cc1NC(=O)c1cc(-c2ccc3c(c2)OCCO3)on1 | -16% | -3% | .
COc1ccc(OC)c(NC(=O)c2nnn(CC(=O)Nc3ccc(C(C)C)cc3)c2N)c1 | -24% | -5% | .
O=C(Nc1nc(-c2ccncc2)cs1)c1ccc(S(=O)(=O)N2CCOCC2)cc1 | 5% | 1% | .
Cc1cc(=O)n2[nH]c(NC(=O)c3cccc(Cl)c3)nc2n1 | -6% | 2% | .
Cn1c(=O)c2c(-c3ccccc3)n(-n3cnnc3)cc2n(C)c1=O | 6.3µM* | 8.9µM* | 13µM*
COc1ccccc1NC(=O)c1c(NC(=O)c2ccco2)sc2c1CCC(C(C)(C)C)C2 (stereo unspecified) | -6% | -1% | .
Cc1cccc(NC(=O)c2oc3ccc(S(=O)(=O)N4CCC5(CC4)OCCO5)cc3c2C)c1C | ? | -9% | .
